Inconclusive results are not listed. Where a call stands in place of a potency, no number is given. Active and inactive are the calls of the source. Calls come from the whole dose curve; as a rule, active = well fitted cell-killing curve with a large enough effect; inconclusive = small, poorly fitted or top-dose-only effect, or effect the other way; inactive = no such curve, though single readings can be large or run the other way.
Potency is the fitted concentration of half-maximal effect.

The first test is described as follows: Quantitative High-Throughput drug screen in 47 multiple myeloma cell lines against the NCATS MIPE library collection: ARD_JJKsccE7 cell viability assay (AID 1918929). The settings on record: ARD myeloma cell line viability, CellTiter-Glo, 48 h; series mostly up to 45.8 µM. In a few lines:
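CellTiter-Glo ATP luminescence gave viability after 48 h compound treatment at 37C of 500 multiple myeloma cells per well. Normalisation used DMSO-only wells as 100% and media-only wells as 0% viability; primary qHTS of approved and investigational drugs.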
For orientation: ATP-based viability assays read luminescence as a measure of living cells.
Consider `Cc1ccc(NC(=O)c2cccc(C(C)(C)C#N)c2)cc1Nc1ccc2ncn(C)c(=O)c2c1`, for which the Potency was 0.332 µM (active).
Still for that read-out and setting: the result for `CC(C)(C)OC(=O)CN(Cc1ccc(Cl)cc1)Cc1ccc([N+](=O)[O-])s1` reads “inactive”; that for `Nc1nccc(-c2ccc3noc(-c4ccc(Cl)cc4)c3c2)n1`, “inactive”.
On the same count and under the same terms, to `CCOC(=O)N[C@@H]1CC[C@@H]2[C@@H](C1)C[C@H]1C(=O)O[C@H](C)[C@H]1[C@@H]2C=Cc1ccc(-c2cccc(F)c2)cn1` belongs 18.7 µM (active); to `Cc1csc(NC(=O)c2sc3nc4c(c(C(F)(F)F)c3c2N)CCC4)n1`, “inactive”; to `CC[C@@H](C)[C@H](NC(=O)[C@H](CC1CCCCC1)NC(=O)c1ccno1)C(=O)N1CCC2(CCc3ccccc32)CC1`, “inactive”.
The same measure, in the same setting: the result for `CC(C)(C)NCC(O)c1ccc(O)c(CO)c1` (stereo not drawn) reads 0.0526 µM (active); that for `Cc1c(CCOc2ccc(C(=O)O)cc2)c2cc(Cl)ccc2n1C(c1ccccc1)c1ccccc1`, “inactive”.
Regarding `COc1ccc(COc2cc3oc(=O)c4cc(C(C)O)ccc4c3cc2OC)cc1` (stereo not drawn), the Potency is 3.72 µM (active).
Same read-out and setting: to `CC(C[N+](C)(C)C)OC(N)=O` (stereo not drawn) belongs “inactive”; to `CS(=O)(=O)c1cccc(CNc2nc(Nc3ccc4c(c3)CCC(=O)N4)ncc2C(F)(F)F)c1`, 5.9 µM (active).
Same read-out and setting: the result for `CC(C)(N)C(=O)N[C@H](COCc1ccccc1)C(=O)N1CCC2(CC1)CN(S(C)(=O)=O)c1ccccc12` reads “inactive”; that for `N[C@@H]1CONC1=O`, “inactive”; that for `N#Cc1ccc(C(c2ccc(C#N)cc2)n2cncn2)cc1`, 6.62 µM (active).
Take `O=C(Nc1nc2ccccc2n1CCN1CCOCC1)c1cccc([N+](=O)[O-])c1`: the Potency is 4.18 µM (active).
On the same count and under the same terms, to `Nc1nc2ccc(OC(F)(F)F)cc2s1` belongs 16.6 µM (active); to `CC1(C)CNc2cc(NC(=O)c3cccnc3NCc3ccncc3)ccc21`, “inactive”.

A short description of the next test: Quantitative High-Throughput drug screen in 47 multiple myeloma cell lines against the NCATS MIPE library collection: Karpas620_DSMZ cell viability assay (AID 1918959). Note: nearly all actives have a fitted effect of over 30% in size. The settings on record: Karpas620 myeloma viability, CellTiter-Glo ATP luminescence, 48 h; series mostly up to 45.8 µM. In a few lines:
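We plated 500 myeloma cells per well, pinned in MIPE 4.0 compounds, and incubated for 48 hours at 37C. ATP was then quantified with CellTiter-Glo, with DMSO and media-only wells defining 100% and 0%.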
In the case of `COc1ccc2c3n(c(=NC(=O)c4cccnc4)nc2c1OC)CCN3`, the Potency is 7.43 µM (active).
Still for that read-out and setting: to `COc1ccc(CC2=NN3C([C@@H](CCc4ccccc4)[C@@H](C)O)=NC(C)C3C(=O)N2)cc1OC` (stereo partly drawn) belongs “inactive”.
On the same count and under the same terms, the result for `Cc1ccc(NC(=O)c2cccc(C(C)(C)C#N)c2)cc1Nc1ccc2ncn(C)c(=O)c2c1` reads 1.18 µM (active); that for `CC(C)(C)OC(=O)CN(Cc1ccc(Cl)cc1)Cc1ccc([N+](=O)[O-])s1`, “inactive”.
For the compound `Nc1nccc(-c2ccc3noc(-c4ccc(Cl)cc4)c3c2)n1`, the Potency result is “inactive”.
Same read-out and setting: to `Cc1csc(NC(=O)c2sc3nc4c(c(C(F)(F)F)c3c2N)CCC4)n1` belongs “inactive”; to `NC(=O)C1CCCc2c1[nH]c1ccc(Cl)cc21` (stereo not drawn), 18.7 µM (active); to `NC(N)=NC(=O)c1nc(Cl)c(N)nc1N`, “inactive”.
For `CC[C@@H](C)[C@H](NC(=O)[C@H](CC1CCCCC1)NC(=O)c1ccno1)C(=O)N1CCC2(CCc3ccccc32)CC1`, the Potency entry is “inactive”.
Same read-out and setting: the result for `CC(C)(C)NCC(O)c1ccc(O)c(CO)c1` (stereo not drawn) reads “inactive”; that for `Cc1c(CCOc2ccc(C(=O)O)cc2)c2cc(Cl)ccc2n1C(c1ccccc1)c1ccccc1`, “inactive”.
As to `COc1ccc(COc2cc3oc(=O)c4cc(C(C)O)ccc4c3cc2OC)cc1` (stereo not drawn), the Potency was 4.69 µM (active).
On the same count and under the same terms, to `CC(C[N+](C)(C)C)OC(N)=O` (stereo not drawn) belongs “inactive”; to `CS(=O)(=O)c1cccc(CNc2nc(Nc3ccc4c(c3)CCC(=O)N4)ncc2C(F)(F)F)c1`, 4.69 µM (active).
Consider `CC(C)(N)C(=O)N[C@H](COCc1ccccc1)C(=O)N1CCC2(CC1)CN(S(C)(=O)=O)c1ccccc12`, for which the Potency result is “inactive”.
For the compound `N[C@@H]1CONC1=O`, the Potency entry was “inactive”.
As for `N#CC[C@H](C1CCCC1)n1cc(-c2ncnc3[nH]ccc23)cn1`, the Potency is 5.26 µM (active).
Same read-out and setting: to `O=C(c1cc(Cc2n[nH]c(=O)c3ccccc23)ccc1F)N1CCN(C(=O)C2CC2)CC1` belongs “inactive”; to `N#Cc1ccc(C(c2ccc(C#N)cc2)n2cncn2)cc1`, 18.7 µM (active).
The same measure, in the same setting: to `O=C(Nc1nc2ccccc2n1CCN1CCOCC1)c1cccc([N+](=O)[O-])c1` belongs 7.43 µM (active); to `Nc1nc2ccc(OC(F)(F)F)cc2s1`, “inactive”.
The same measure, in the same setting: to `COc1cccc2cc(-c3nc(C4CCC(C(=O)O)CC4)n4ncnc(N)c34)[nH]c12` (stereo not drawn) belongs 0.59 µM (active); to `CC1(C)CNc2cc(NC(=O)c3cccnc3NCc3ccncc3)ccc21`, “inactive”.

The nature of another test: Quantitative High-Throughput drug screen in 47 multiple myeloma cell lines against the NCATS MIPE library collection: KMM1_JCRB cell viability assay (AID 1918960). Note: nearly all actives have a fitted effect of over 30% in size. The settings on record: KMM1 myeloma viability, CellTiter-Glo ATP luminescence, 48 h; series mostly up to 45.8 µM. In a few lines: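 Each line was plated at 500 cells/well and treated 48 h with library drugs. Viability came from CellTiter-Glo luminescence relative to DMSO and cell-free medium controls.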
With `COc1ccc(CC2=NN3C([C@@H](CCc4ccccc4)[C@@H](C)O)=NC(C)C3C(=O)N2)cc1OC` (stereo partly drawn), the Potency result is “inactive”.
Still for that read-out and setting: to `Cc1ccc(NC(=O)c2cccc(C(C)(C)C#N)c2)cc1Nc1ccc2ncn(C)c(=O)c2c1` belongs 2.35 µM (active); to `CC(C)(C)OC(=O)CN(Cc1ccc(Cl)cc1)Cc1ccc([N+](=O)[O-])s1`, “inactive”.
Same read-out and setting: to `Cc1csc(NC(=O)c2sc3nc4c(c(C(F)(F)F)c3c2N)CCC4)n1` belongs “inactive”; to `CC[C@@H](C)[C@H](NC(=O)[C@H](CC1CCCCC1)NC(=O)c1ccno1)C(=O)N1CCC2(CCc3ccccc32)CC1`, “inactive”.
On the same count and under the same terms, to `CC(C)(C)NCC(O)c1ccc(O)c(CO)c1` (stereo not drawn) belongs 0.059 µM (active); to `Cc1c(CN2CCN(C(=O)C(C)C)CC2)sc2c(N3CCOCC3)nc(-c3cnc(N)nc3)nc12`, 0.059 µM (active).
On to `Cc1c(CCOc2ccc(C(=O)O)cc2)c2cc(Cl)ccc2n1C(c1ccccc1)c1ccccc1`, for which the Potency entry was “inactive”.
As for `COc1ccc(COc2cc3oc(=O)c4cc(C(C)O)ccc4c3cc2OC)cc1` (stereo not drawn), the Potency was 4.69 µM (active).
On the same count and under the same terms, to `CNC(=O)c1ccc(N2C(=S)N(c3ccc(C#N)c(C(F)(F)F)c3)C(=O)C2(C)C)cc1F` belongs 9.35 µM (active).
Same read-out and setting: to `CC(C[N+](C)(C)C)OC(N)=O` (stereo not drawn) belongs “inactive”; to `CS(=O)(=O)c1cccc(CNc2nc(Nc3ccc4c(c3)CCC(=O)N4)ncc2C(F)(F)F)c1`, 4.18 µM (active).
The same measure, in the same setting: the result for `CC(C)(N)C(=O)N[C@H](COCc1ccccc1)C(=O)N1CCC2(CC1)CN(S(C)(=O)=O)c1ccccc12` reads “inactive”; that for `N[C@@H]1CONC1=O`, “inactive”.
For the compound `CC(=O)Oc1ccccc1C(=O)O`, the Potency entry is “inactive”.
As to `O=C(Nc1nc2ccccc2n1CCN1CCOCC1)c1cccc([N+](=O)[O-])c1`, the Potency was 5.26 µM (active).
The same measure, in the same setting: to `Nc1nc2ccc(OC(F)(F)F)cc2s1` belongs “inactive”; to `CC1(C)CNc2cc(NC(=O)c3cccnc3NCc3ccncc3)ccc21`, “inactive”.

Source of the values: PubChem BioAssay (NCATS).
